# According to PubChem BioAssay:
# A number with no mark means an inactive call. The source made the active and inactive calls.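 How the source made its calls: active means inhibition above the hit cutoff set in the earlier primary screen (cut at about 27% in these data); inactive means the rest.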
# Target: Protein phosphatase methylesterase 1 (Homo sapiens) (UniProt Q9Y570)
# Test: human PME-1 methylesterase inhibition confirmation – biochemical, fluorescence polarization, FP-Rh probe, triplicate (AID 2171);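 further: 0% = enzyme with DMSO and 100% = wells lacking PME-1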
# Conditions: recombinant PME-1, FP-Rh probe fluorescence polarization; at 5.9 µM; active compounds read high
# Sequence of Protein phosphatase methylesterase 1 (Homo sapiens) (Q9Y570 whole entry, looked up): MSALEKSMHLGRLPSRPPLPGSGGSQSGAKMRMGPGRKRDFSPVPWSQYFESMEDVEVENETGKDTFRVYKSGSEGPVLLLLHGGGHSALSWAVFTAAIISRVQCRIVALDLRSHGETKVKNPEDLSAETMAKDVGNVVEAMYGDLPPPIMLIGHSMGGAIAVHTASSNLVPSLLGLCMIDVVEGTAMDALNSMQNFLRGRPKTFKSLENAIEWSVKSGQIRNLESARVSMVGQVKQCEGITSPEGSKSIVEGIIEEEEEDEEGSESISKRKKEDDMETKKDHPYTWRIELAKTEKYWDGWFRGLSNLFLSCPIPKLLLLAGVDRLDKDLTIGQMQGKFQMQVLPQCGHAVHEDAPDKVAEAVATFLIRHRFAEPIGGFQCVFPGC
row,SMILES,inhibition
1,COc1ccc(-c2cc(C(=O)N3CCN(C(=O)c4ccccc4F)CC3)[nH]n2)cc1,21.7%
2,COc1cc(N/N=C(\C)c2ccc(O)c(C)c2)nc(-c2ccccc2)n1,27.3% (active)
3,O=c1c2ccccc2nc(/C=C/c2c[nH]c3ccccc23)n1CCO,58.5% (active)
4,O=C1Nc2ccccc2/C1=N\N=C\C1=C(N2CCOCC2)C(=C\c2ccccc2)/CC1,24%
5,Cc1ccc(Cn2nnc3c(=O)[nH]c(C4CCN(S(=O)(=O)/C=C/c5ccccc5)CC4)nc32)cc1,23.8%
6,Oc1ccc(/C=N/Nc2ccnc3cc(Cl)ccc23)c(O)c1O,51.8% (active)
7,Cc1[nH]c2c(C(=O)N3CCCC(CCC(=O)NCc4ccccc4F)C3)cccc2c1C (stereo not drawn),39.7% (active)
8,O=C(NNc1c2ccccc2nc2ccccc12)c1cccc(O)c1,36% (active)
9,COc1ccc(Nc2nc(NN)nc(C)c2[N+](=O)[O-])cc1,17.7%
10,COc1ccc2nc(-n3c(O)c(C4=c5ccccc5=NC4=O)[nH]c3=S)sc2c1,45.8% (active)
11,Cc1ccc2nsnc2c1NS(=O)(=O)c1c(C)ccc2nsnc12,22.3%
12,COc1cc(/C=N/NC(=O)c2ccc3c(c2)OCCO3)c(Br)c(Br)c1O,43% (active)
13,COc1ccc(OCCn2cc(/C=N/NC(=O)c3ccncc3)c3ccccc32)cc1,-21.9%
14,COc1cc2[nH]c3c(N4CCN(c5ccc(Cl)cc5)CC4)ncnc3c2cc1OC,74.9% (active)
15,CCN(CC)c1ccc(-c2nn3c(-c4ccccc4OC)nnc3s2)cc1,22.1%
16,Cc1cc(-c2ccccc2)nc(N/N=C/c2ccc(O)cc2O)n1,70.4% (active)
17,CCCN(CCC)CCCNC(=O)c1cn(CC)c2ccc(S(=O)(=O)N(C)C3CCCCC3)cc2c1=O,50.9% (active)
18,Cc1ccc(C(=O)O)cc1N1C(=O)c2cccc3c([N+](=O)[O-])ccc(c23)C1=O,38.7% (active)
19,Oc1ccc(Nc2nc3ccccc3nc2Nc2ccc(O)cc2)cc1,-0.74%
20,Oc1ccc(N=Cc2ccc(OCc3ccccc3)cc2)cc1,6.36%
21,Oc1ccc(/C=N/Nc2ccc(C(F)(F)F)cn2)c(O)c1,17.8%
22,Brc1ccc(N=NNc2ccccc2)cc1,31.4% (active)
23,CCc1ccc(-c2cc(C(=O)N/N=C/c3c[nH]c4ccccc34)[nH]n2)cc1,12%
